# Results: PubChem BioAssay (NCATS)
# Inconclusive results are not listed. Active and inactive are the calls of the source. Unless noted, calls follow the shape of the dose curve; as a rule, active = well fitted curve in the direction sought with a large enough effect; inconclusive = small, poorly fitted or top-dose-only effect, or another doubt; inactive = no such curve, though single readings can be large; an effect the other way counts as inactive or inconclusive.
# Columns and labels:
# [1] = AP1 Signaling Pathway (AID 357; active = well fitted curve in either direction with a large enough effect, not every such curve was filed as active; also: % is scaled to controls: 0 for no effect and ±100 for the full control effect); settings: ME-180 (cervical carcinoma) AP-1-bla reporter, EGF-induced, beta-lactamase ratio, 5 h; at 38 µM (top of the series)
# How it was run: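 Modulation of EGF-driven AP-1 transcription was assessed with a beta-lactamase reporter in ME-180 cells. Compound and EC50 EGF were co-incubated 5 hours at 37 °C before 2.5-hour CCF4 loading at room temperature and dual-emission reading.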
# [2] = molecular target: Cytochrome P450 1A2 (Homo sapiens) (UniProt P05177); assay: p450-cyp1a2 (AID 410; calls by dose curve; also: potency is read from the fitted curve at half-maximal effect)
# How it was run: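 Human CYP1A2 (20nM) demethylated Luciferin-ME at its Km (100uM) in 100mM KPO4. After 10 min compound preincubation, NADPH regeneration ran the reaction 60 min at room temperature. Luciferin was read by luminescence, normalized to 57 uM furafylline.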
# [3] = molecular target: Glucocorticoid receptor (Homo sapiens) (UniProt P04150); assay: GR-GFP Redistribution (AID 450;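 active = compounds whose dose series gives a full or clear partial fitted curve of increased nuclear translocation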; also: potency is read from the fitted curve at half-maximal effect); settings: U2OS GR-GFP nuclear translocation, laser cytometry, 2 h
# [4] = molecular target: Glucocorticoid receptor (Homo sapiens) (UniProt P04150); assay: GR-EFC Redistribution (AID 451; calls by dose curve; also: potency is read from the fitted curve at half-maximal effect); settings: CHO-K1 GR-EFC translocation, beta-gal luminescence, 2 h
# How it was run: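 CHO-K1 cells stably expressing nuclear-localized β-gal enzyme acceptor and GR fused C-terminally to the enzyme donor fragment; ligand-driven nuclear translocation restores β-gal by complementation. Compounds titrated up to 46 uM final, 2 h at 37 °C; luminescence read.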
# [5] = molecular target: 3',5'-cyclic-AMP phosphodiesterase 4B (Homo sapiens) (UniProt Q07343); assay: qHTS Assay for Inhibitors of PDE-IV (AID 607; active = well fitted activation curve with a large enough effect in the main read-out, with a control signal flat, not every such curve was filed as active; also: % of control where 0% means no effect)
# How it was run: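 The readout is membrane depolarisation from a cAMP-sensing CNG channel, detected with a potential dye at ex 535/em 590. Cells were HEK293-derived (endogenous PDE-IV) at 1000 cells/well, titrated up to 22.9 uM final.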
# [6] = molecular target: Guanine nucleotide-binding protein G(i) subunit alpha-1 (Homo sapiens) (UniProt P63096); assay: qHTS Assay for Inhibitors of RGS12 GoLoco Motif Activity (Green Fluorophore) (AID 879);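 also: 0% = labeled peptide with Gαi1 and full inhibition = labeled peptide alone without protein; negative values mean loss of peptide binding seen as reduced polarization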
# How it was run: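 Fluorescence polarization assay: 50 nM Gαi1 with 10 nM FITC-labeled RGS12 GoLoco peptide in 10 mM Tris pH 7.5, 150 mM NaCl, 0.1 mM GDP, 0.05% NP40, 10 min at room temperature with compound.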
# [7] = molecular target: Cytochrome P450 3A4 (Homo sapiens) (UniProt P08684); assay: qHTS Assay for Activators of Cytochrome P450 3A4 (AID 885); also: nearly all actives have a fitted effect of over 65% in size
# How it was run: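 Steps: enzyme/substrate mix dispensed; compound added, 10 min RT; NADPH regeneration solution added, 60 min RT; luciferin detection buffer stops reaction; 20 min later luminescence measured.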
# [8] = molecular target: Cytochrome P450 2C19 (Homo sapiens) (UniProt P33261); assay: qHTS Assay for Inhibitors and Substrates of Cytochrome P450 2C19 (AID 899); also: % is scaled to controls: 0 for no effect and ±100 for the full control effect; nearly all actives have a fitted effect of over 60% in size
# How it was run: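 In 50mM KPO4, the reaction held 5nM enzyme and KM-level (10uM) Luciferin-H EGE; it ran 60 min at 37C after NADPH regeneration and a 10 min compound preincubation. Luminescence values were scaled to 57uM ketoconazole as complete inhibition.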
# [9] = molecular target: Muscarinic acetylcholine receptor M1 (Rattus norvegicus) (UniProt P08482); assay: qHTS Assay for Antagonists of Acetylcholine Muscarinic M1 Receptor: Kinetic Measurement of Intracellular Calcium Response (AID 943);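 also: Fluo-4 calcium signal as peak divided by basal fluorescence over 4 min; nearly all actives have a fitted effect of over 75% in size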
# How it was run: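 CHO cells stably expressing rat M1 were loaded with no-wash Fluo-4 dye for 1 h at 37C, pre-incubated 10 min with compound, then challenged with EC80 carbachol (100 nM final); kinetic calcium read 4 min, peak/basal ratio.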
# [10] = molecular target: Pyruvate kinase (Leishmania mexicana) (UniProt Q27686); assay: qHTS Validation Assay for Inhibitors of Leishmania Mexicana Pyruvate Kinase (AID 945);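 also: 0% = DMSO only neutral control wells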
# How it was run: (§1)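 Eight-point qHTS titrations in triplicate, data normalized to DMSO neutral control. Reaction: 0.2 nM LmPYK E451W mutant, 0.5 mM PEP, 0.1 mM ADP, 7 mM MgCl2, pH 7.2, one hour at room temperature; luminescent ATP detection.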
# [11] = molecular target: Pyruvate kinase PKM (Homo sapiens) (UniProt P14618); assay: qHTS Assay for Activators of Human Muscle Pyruvate Kinase (AID 954; active = well fitted curve in the direction sought with a large enough effect, not every such curve was filed as active;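 also: 0% = uninhibited enzyme and -100% = no enzyme or full thiadiazolimine inhibition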)
# How it was run: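 Reaction: 0.1 nM purified PKM2 with 0.5 mM phosphoenolpyruvate and 0.1 mM ADP, room temperature, 1 h. Readout: luciferase-based ATP luminescence after stop reagent. Activators judged against a 0.3 nM enzyme column.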
# [12] = molecular target: Pyruvate kinase (Leishmania mexicana) (UniProt Q27686); assay: qHTS Validation Assay for Activators of Leishmania Mexicana Pyruvate Kinase (AID 959)
# How it was run: as §1
# [13] = molecular target: Alpha-galactosidase A (Homo sapiens) (UniProt P06280); assay: Counterscreen for Glucocerebrosidase Inhibitors: qHTS Assay for Human alpha-Galactosidase at pH 4.5 (AID 992); also: 0% is about no effect
# How it was run: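 Concentration-response curves (0.7 nM to 77 uM final) were modeled with the Hill equation to give AC50. Reactions: 2 nM enzyme, 80 uM fluorogenic alpha-galactoside, pH 4.5 citric acid buffer, 20 min, room temperature.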
# [14] = molecular target: alpha-glucosidase (Oryza sativa, rice) (UniProt Q653V4); assay: Counterscreen for Glucocerebrosidase Inhibitors: qHTS Assay for Rice alpha-Glucosidase at pH 5.0 (AID 997);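 also: 0% = full activity with enzyme and -100% = basal without enzyme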
# How it was run: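 Rice alpha-glucosidase (4 nM final) with 400 uM 4-methylumbelliferyl-alpha-D-glucopyranoside in citrate buffer pH 5.0, 20 min at room temperature, stopped at pH 10; fluorescence 365/440 nm, compounds 0.7 nM–77 uM, AC50 from Hill fits.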
# [15] = qHTS Assay for Lipid Storage Modulators (AID 1519; calls by dose curve; as to activity change, negative = inhibition: % is scaled to controls: 0 for no effect and ±100 for the full control effect); settings: Drosophila S3 cells, BODIPY lipid droplet/cell ratio, laser cytometry, cells loaded with oleic acid
# How it was run: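 Cells seeded at 5,000 per well were treated with compounds over a concentration series and loaded with oleic acid (400 uM, as added). Lipid droplet fluorescence (488 nm excitation, 500-530 nm channel) was read by laser-scanning cytometry and normalized to 20 uM Triacsin C.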
# [16] = molecular target: DNA repair nuclease/redox regulator APEX1 (Homo sapiens) (UniProt P27695); assay: qHTS Validation Assay for Inhibitors of the Human Apurinic/apyrimidinic Endonuclease 1 (APE1) (AID 1705; also: potency is read from the fitted curve at half-maximal effect)
# How it was run: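 Substrate: 50 nM final fluorophore/quencher THF-abasic duplex. Enzyme preincubated with compounds 15 min, RT. Progress derived from fluorescence difference, third minus first kinetic read.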
# [17] = Counterscreen for APE1 Inhibitors: Fluorescent Dye Displacement Validation Assay (AID 1707); also: potency is read from the fitted curve at half-maximal effect
# How it was run: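 Assay buffer: Tris-HCl pH7.5 with 50mM NaCl, 2 mM MgCl2, 0.01% Tween-20. Dye 250 nM, duplex 50 nM final. Readout: decrease in ThO endpoint fluorescence, 480 nm excitation, 540 nm emission.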
# [18] = molecular target: Endonuclease 4 (Escherichia coli (strain K12)) (UniProt P0A6C1); assay: Counterscreen for APE1 Inhibitors: qHTS Validation Assay for Inhibitors of Endonuclease IV (AID 1708); also: potency is read from the fitted curve at half-maximal effect
# How it was run: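 2 nM enzyme was preincubated with compounds for 15 min at room temperature in 50 mM Tris-HCl pH 7.5, 50 mM NaCl, 2 mM MgCl2, 1 mM DTT, 0.01% Tween-20. 50 nM THF-abasic TAMRA/BHQ-2 duplex substrate started the reaction.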
# Glucocorticoid receptor (Homo sapiens), sequence (P04150 whole entry, looked up, the tested form may be a part): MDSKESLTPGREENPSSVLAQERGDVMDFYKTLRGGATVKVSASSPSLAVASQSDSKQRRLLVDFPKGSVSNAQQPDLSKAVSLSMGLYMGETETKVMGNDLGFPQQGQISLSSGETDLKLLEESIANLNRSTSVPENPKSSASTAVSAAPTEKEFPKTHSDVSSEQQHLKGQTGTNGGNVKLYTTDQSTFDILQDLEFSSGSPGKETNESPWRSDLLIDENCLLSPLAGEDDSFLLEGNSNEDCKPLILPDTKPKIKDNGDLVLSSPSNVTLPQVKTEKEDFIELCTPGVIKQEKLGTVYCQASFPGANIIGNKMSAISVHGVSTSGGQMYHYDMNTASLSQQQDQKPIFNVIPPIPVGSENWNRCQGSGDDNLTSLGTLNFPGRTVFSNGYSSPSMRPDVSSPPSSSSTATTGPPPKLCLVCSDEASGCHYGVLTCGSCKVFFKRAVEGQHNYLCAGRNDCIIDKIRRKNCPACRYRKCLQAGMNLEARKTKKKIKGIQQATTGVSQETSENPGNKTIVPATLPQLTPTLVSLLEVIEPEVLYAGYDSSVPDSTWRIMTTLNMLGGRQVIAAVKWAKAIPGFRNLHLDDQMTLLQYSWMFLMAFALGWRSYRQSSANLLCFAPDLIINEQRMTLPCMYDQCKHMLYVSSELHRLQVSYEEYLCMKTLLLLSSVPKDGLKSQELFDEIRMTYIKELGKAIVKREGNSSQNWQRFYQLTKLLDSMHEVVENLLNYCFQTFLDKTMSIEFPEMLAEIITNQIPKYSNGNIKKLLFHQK
# Pyruvate kinase (Leishmania mexicana), sequence (Q27686 2-499 E452W): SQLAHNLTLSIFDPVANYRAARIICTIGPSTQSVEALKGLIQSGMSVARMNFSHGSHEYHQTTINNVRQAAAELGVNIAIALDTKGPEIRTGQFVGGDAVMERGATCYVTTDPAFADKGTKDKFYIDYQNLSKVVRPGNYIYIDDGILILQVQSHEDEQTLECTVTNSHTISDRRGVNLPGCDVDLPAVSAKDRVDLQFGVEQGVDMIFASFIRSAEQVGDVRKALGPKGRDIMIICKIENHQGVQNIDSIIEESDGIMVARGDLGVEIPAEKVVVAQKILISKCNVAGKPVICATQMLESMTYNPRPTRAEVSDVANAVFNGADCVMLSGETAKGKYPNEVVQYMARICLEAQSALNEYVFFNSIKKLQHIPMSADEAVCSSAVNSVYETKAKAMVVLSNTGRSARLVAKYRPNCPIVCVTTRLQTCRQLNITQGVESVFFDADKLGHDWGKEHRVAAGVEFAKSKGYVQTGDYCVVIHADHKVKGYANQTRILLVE
# Cytochrome P450 1A2 (Homo sapiens), sequence (P05177 whole entry, looked up): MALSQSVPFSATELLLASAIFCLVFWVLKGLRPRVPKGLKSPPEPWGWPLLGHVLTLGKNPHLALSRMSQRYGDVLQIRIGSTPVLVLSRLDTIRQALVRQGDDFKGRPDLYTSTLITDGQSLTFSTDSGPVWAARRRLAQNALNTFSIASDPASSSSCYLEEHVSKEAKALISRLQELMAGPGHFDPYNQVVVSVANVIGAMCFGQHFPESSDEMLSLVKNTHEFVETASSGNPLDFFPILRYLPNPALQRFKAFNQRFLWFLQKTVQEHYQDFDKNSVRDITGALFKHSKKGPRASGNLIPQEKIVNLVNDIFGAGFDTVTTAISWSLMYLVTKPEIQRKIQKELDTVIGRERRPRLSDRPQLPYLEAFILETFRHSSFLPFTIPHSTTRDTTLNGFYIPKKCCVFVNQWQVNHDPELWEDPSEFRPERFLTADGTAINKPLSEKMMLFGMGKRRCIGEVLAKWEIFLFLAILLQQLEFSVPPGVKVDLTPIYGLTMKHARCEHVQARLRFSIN
# Muscarinic acetylcholine receptor M1 (Rattus norvegicus), sequence (P08482 whole entry, looked up): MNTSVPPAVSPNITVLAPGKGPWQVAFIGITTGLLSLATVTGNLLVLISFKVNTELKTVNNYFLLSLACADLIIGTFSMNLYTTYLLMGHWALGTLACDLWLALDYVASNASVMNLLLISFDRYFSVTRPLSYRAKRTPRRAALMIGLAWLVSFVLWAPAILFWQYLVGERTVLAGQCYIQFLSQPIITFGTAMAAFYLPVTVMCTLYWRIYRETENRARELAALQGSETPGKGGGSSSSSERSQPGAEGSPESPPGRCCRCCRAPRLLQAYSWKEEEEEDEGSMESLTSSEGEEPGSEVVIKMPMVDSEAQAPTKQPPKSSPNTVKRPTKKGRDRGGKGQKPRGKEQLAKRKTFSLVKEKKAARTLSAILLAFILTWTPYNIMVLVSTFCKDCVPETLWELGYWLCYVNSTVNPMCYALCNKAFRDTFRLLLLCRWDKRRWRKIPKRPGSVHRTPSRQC
# Alpha-galactosidase A (Homo sapiens), sequence (P06280 whole entry, looked up): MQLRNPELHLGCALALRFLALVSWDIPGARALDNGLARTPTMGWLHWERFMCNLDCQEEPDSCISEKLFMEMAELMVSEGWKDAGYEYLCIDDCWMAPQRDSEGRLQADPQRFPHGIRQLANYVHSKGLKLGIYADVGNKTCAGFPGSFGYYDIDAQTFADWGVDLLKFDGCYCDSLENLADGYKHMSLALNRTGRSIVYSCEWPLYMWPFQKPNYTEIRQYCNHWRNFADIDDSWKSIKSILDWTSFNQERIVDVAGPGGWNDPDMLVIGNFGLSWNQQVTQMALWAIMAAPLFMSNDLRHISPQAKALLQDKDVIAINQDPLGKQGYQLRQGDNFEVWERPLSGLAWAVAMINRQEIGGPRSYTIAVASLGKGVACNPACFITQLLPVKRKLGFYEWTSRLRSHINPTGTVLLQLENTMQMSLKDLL
# 3',5'-cyclic-AMP phosphodiesterase 4B (Homo sapiens), sequence (Q07343 whole entry, looked up): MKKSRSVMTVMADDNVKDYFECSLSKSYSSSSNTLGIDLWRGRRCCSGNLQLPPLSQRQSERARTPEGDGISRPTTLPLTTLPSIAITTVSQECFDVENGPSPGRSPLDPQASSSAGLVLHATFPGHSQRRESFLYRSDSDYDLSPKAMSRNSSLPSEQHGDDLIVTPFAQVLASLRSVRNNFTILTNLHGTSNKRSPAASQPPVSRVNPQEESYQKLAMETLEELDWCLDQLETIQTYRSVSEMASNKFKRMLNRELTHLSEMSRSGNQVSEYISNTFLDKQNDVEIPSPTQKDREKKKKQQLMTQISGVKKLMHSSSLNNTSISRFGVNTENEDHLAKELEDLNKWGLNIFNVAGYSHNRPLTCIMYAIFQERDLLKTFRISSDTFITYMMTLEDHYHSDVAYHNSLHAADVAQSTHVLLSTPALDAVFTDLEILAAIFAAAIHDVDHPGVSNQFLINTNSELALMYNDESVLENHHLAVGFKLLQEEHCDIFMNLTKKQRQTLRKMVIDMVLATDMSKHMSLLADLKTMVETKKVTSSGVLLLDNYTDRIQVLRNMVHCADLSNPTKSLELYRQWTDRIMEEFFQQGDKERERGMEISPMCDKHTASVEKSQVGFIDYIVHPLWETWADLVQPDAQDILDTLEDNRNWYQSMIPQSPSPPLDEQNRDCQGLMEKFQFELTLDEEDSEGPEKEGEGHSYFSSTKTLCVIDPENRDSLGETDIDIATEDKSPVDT
# Cytochrome P450 2C19 (Homo sapiens), sequence (P33261 whole entry, looked up): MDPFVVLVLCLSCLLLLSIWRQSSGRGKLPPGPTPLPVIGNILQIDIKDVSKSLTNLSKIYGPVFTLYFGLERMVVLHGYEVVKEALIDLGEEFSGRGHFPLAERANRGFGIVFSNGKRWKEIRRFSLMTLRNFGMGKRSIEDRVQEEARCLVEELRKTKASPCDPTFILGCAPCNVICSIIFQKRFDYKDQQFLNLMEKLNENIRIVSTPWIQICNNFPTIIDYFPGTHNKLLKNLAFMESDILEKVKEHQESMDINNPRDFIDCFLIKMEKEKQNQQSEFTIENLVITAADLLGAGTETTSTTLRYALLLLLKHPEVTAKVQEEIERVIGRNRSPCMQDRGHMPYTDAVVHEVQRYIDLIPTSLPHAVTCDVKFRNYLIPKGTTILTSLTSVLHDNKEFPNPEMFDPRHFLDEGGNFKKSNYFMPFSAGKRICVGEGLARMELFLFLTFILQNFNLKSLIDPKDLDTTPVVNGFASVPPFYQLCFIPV
# Guanine nucleotide-binding protein G(i) subunit alpha-1 (Homo sapiens), sequence (P63096 whole entry, looked up): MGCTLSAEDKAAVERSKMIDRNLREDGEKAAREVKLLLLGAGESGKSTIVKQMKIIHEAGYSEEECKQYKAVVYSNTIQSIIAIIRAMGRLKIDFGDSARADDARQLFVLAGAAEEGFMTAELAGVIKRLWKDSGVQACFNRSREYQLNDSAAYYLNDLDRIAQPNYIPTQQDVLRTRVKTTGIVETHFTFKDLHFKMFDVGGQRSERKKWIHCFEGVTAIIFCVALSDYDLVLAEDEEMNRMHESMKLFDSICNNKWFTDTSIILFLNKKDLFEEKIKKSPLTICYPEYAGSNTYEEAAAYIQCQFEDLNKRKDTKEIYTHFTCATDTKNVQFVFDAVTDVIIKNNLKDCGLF
# Pyruvate kinase PKM (Homo sapiens), sequence (P14618 whole entry, looked up): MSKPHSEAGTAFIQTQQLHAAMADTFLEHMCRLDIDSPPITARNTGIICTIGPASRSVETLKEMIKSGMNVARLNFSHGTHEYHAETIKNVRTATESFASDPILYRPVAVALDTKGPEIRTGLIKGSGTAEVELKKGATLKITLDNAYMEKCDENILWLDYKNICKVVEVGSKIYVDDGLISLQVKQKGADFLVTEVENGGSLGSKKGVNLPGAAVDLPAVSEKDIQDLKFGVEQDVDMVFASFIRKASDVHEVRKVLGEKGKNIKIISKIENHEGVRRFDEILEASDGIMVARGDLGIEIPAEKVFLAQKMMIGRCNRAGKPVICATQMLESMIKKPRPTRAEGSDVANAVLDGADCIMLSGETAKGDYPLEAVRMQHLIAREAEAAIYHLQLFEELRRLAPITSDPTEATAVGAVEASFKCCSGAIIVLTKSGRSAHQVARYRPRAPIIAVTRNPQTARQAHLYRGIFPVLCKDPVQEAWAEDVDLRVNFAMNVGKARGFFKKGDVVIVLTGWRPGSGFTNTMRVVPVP
smiles,measurement,setting,value
Nc1c(S(=O)(=O)O)cc(Nc2ccc(Nc3nc(Cl)nc(Nc4ccc(S(=O)(=O)O)cc4)n3)c(S(=O)(=O)O)c2)c2c1C(=O)c1ccccc1C2=O,"activity change, negative = inhibition",[1],-21.1% (inactive)
same,Potency,[2],15.8 µM (active)
same,Potency,[3],> 46 µM (inactive)
same,Potency,[4],> 46 µM (inactive)
same,Potency,[5],inactive
same,outcome,[6],inactive
same,Potency,[7],inactive
same,Potency,[8],inactive
same,Potency,[9],inactive
same,Potency,[10],inactive
same,outcome,[11],inactive
same,Potency,[12],0.631 µM (active)
same,outcome,[13],inactive
same,outcome,[14],inactive
same,"activity change, negative = inhibition",[15]; at 57.5 µM (top of the series),-0.911% (inactive)
same,max response,[15]; measured here: cell count channel max response,-15%
same,max response,[15]; measured here: lipid channel max response,-16.5%
same,Potency,[16],0.251 µM (active)
same,Potency,[17],8.91 µM (active)
same,Potency,[18],3.98 µM (active)
